Screening results: PubChem, National Center for Advancing Translational Sciences (NCATS)
TDP1 cell noCPT – qHTS for Inhibitors of human tyrosyl-DNA phosphodiesterase 1 (TDP1): qHTS in cells in absence of CPT; DT40 Tdp1-/- hTDP1 cells, no CPT, ATP luminescence, 48 h; 420,000 tested, 15% active; Potency, µM (doses to about 46.2 µM), for inactives: at the top dose activity change, negative = growth inhibition, usual class: inhibitors; AID 686978, 2013; note: potency is the fitted concentration of half-maximal effect; nearly all actives have a fitted effect of over 55% in size
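Camptothecin absent (DMSO only). Human TDP1-complemented DT40 knockout cells, 400 cells/well, 37 °C for minimum 48 hr; ATP measured via CellTiter-Glo, 30 min dark incubation, luminescence.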
TDP1 cell CPT – growth inhibition of DT40 Tdp1-/-;hTDP1 cells with camptothecin (screen for TDP1 inhibitors); chicken DT40 Tdp1-/-;hTDP1 cells + 20 nM CPT, ATP luminescence, 48 h; Potency, µM (series often up to 46.2 µM), for the others: at the top dose activity change, negative = growth inhibition, most hits filed as inhibitors; 420,000 tested, 12% active; note: potency is the fitted concentration of half-maximal effect; nearly all actives have a fitted effect of over 55% in size
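Chicken DT40 Tdp1-/- cells complemented with human TDP1, 400 cells/well, exposed to compounds plus 20 nM camptothecin for at least 48 h at 37 C; viability read as ATP content by CellTiter-Glo luminescence.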
IL-1B inflam inh – inflammasome signaling inhibition, IL-1 beta readout | THP-1 LPS/ATP IL-1B secretion, AlphaLISA, 16 h; active compounds read low | activity change, % at 57.5 µM | 360,000 tested, 4.7% active; in the data active = activity change below about -50%; inconclusive = mostly about -30% to -49%
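Secreted IL-1B measured by AlphaLISA bead assay after 16 h compound exposure of THP-1 cells; compounds (final up to 57.5 uM) added 1 h before LPS (250 ng/mL) and ATP (1.25 mM) stimulation; lower signal means less secretion.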
ELG1 repair inh – inhibitors of ELG1-dependent DNA repair in HEK293T cells; AID 504467; 330,000 tested, 2.3% active; Potency, µM (highest dose often 46.1 µM), inactives show at the highest dose activity change, negative = inhibition, most hits filed as inhibitors; HEK293T ELG1-luciferase reporter, luminescence, 16 h; DNA damage induced by 5-fluorouridine; note: potency is the fitted concentration of half-maximal effect; nearly all actives have a fitted effect of over 55% in size
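In this reporter screen, reduction of luminescence relative to DMSO vehicle indicated activity. Compounds and 5-fluorouridine were added together to 2,000 cells per well, incubated for 16 hr at 37 °C, then developed with ONE-Glo.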
HT1080 IDH1KD tx – kills HT-1080 cells with IDH1 knockdown | HT-1080 IDH1 knockdown viability, ATP luminescence, 48 h | Potency, µM (doses to about 46.1 µM), inactives show at the highest dose activity, negative = toxicity, most hits filed as cytotoxic | 360,000 tested, 2% active | AID 686971;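 note: potency is the fitted concentration of half-maximal effect; 0% = DMSO wells and -100% = cell-free medium wells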
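Assay cells: HT-1080 with IDH1 knockdown, 750 per well, RPMI/5% FBS. Exposure: 48 h at 37 °C following 2 h pre-incubation. Read: CellTiter-Glo luminescence; fitted concentration-response, curve class assigned.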
HT1080-NT tox – kills 2HG-producing HT-1080-NT fibrosarcoma cells. HT-1080-NT fibrosarcoma viability, CellTiter-Glo ATP luminescence, 48 h. Potency, µM (series often up to 46.1 µM), for the others: at the highest dose activity, negative = less viability, actives largely listed as cytotoxic. 360,000 tested, 1.6% active;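 note: NT is the 2HG producing partner of a matched IDH1 knockdown line; potency is the fitted concentration of half-maximal effect; 0% = DMSO-treated cells and -100% = media-only wells without cells; nearly all actives have a fitted effect of over 55% in size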
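Luminescent CellTiter-Glo readout after 48 hours of compound exposure at 37 degrees C defined viability of HT-1080-NT cells. Activity was normalized to DMSO wells and cell-free media wells; concentration-response curves were fitted and assigned curve classes.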
Numbers without * were called inactive; i = inactive; ? = inconclusive; . = not tested or not shown; [ ] = dose if it differs, or a comment. Sampled rows, rich in hits. Any-hit rate of the full collection: about 19%. Unless noted, calls come from the whole dose curve; as a rule, active = well fitted curve in the direction sought with a large enough effect; inconclusive = small, poorly fitted or top-dose-only effect, or another doubt; inactive = no such curve, though single readings can be large; an effect the other way counts as inactive or inconclusive. Unless noted, % is set by controls: 0 for no effect and ±100 for the full control effect.

SMILES	TDP1 cell noCPT	TDP1 cell CPT	IL-1B inflam inh	ELG1 repair inh	HT1080 IDH1KD tx	HT1080-NT tox
c1ccc(Cn2nnc3c(N4CCc5ccccc5C4)ncnc32)cc1	?	-12%	-11	?	9%	17%
CC1(C)SC(=S)N(/N=C/c2cccnc2)C1N(O)C(=O)Nc1ccccc1 (centres undefined)	-15%	0%	47	14%	5%	10%
Cc1ccc(F)c(NC(=O)Nc2ccc3snnc3c2)c1	21µM*	21µM*	.	.	.	.
Cc1ccc(-n2nc3c(c2NC(=O)C(C)C)CS(=O)(=O)C3)c(C)c1	-12%	-6%	-5	-5%	-1%	-3%
CN1CCN(c2ccc([N+](=O)[O-])cc2NC(=O)c2cccs2)CC1	23µM*	?	-24	2%	-22%	-24%
O=c1c2ccccc2ncn1C1CCCCC1	0%	-2%	-10	.	-2%	0%[9.24 µM]
CC1CCC(C(=O)NC(C(=O)N2CCN(c3ccccn3)CC2)C(C)C)CC1 (centres undefined)	?	-29%	50	8%	?	4%
COc1ccccc1N(CC(=O)NCCSCc1ccc(C)cc1)S(=O)(=O)c1ccccc1	?	?	-25	16µM*	-7%	-5%
COC(=O)Cc1c(C)c2ccc(OC3CCCCC3=O)cc2oc1=O (centres undefined)	-3%	-25%	45	?	-2%	2%
CCCCCCCCNS(=O)(=O)CCNCCCC	16µM*	?	?	.	-1%	-9%
COc1ccccc1-c1nnc(C2CCN(S(=O)(=O)c3ccccc3[N+](=O)[O-])CC2)o1	-13%	?	3	0%	1%	5%
C[C@@H]1CN([C@@H](C)CO)C(=O)CCCn2nncc2CO[C@@H]1CN(C)C(=O)OCc1ccccc1	-16%	-8%	29	.	12%	-1%
CS(=O)(=O)Nc1cccc(C2=NN(C(=O)c3ccco3)C(c3ccco3)C2)c1 (centres undefined)	?	16µM*	-5	?	-26%	-1%
CCCCC1CN2CCc3c([nH]c4ccccc34)C2(C)C1 (centres undefined)	18µM*	?	?	?	?	?
O=C(NCc1ccc(F)cc1)c1ccccc1OCc1ccccc1	?	-7%	-2	-16%	?	0%
CC1=C(c2ccc(C)c(C)c2)S(=O)(=O)N=C1N1CCC(C(=O)NCCc2ccc(Cl)cc2)CC1	7.3µM*	13µM*	.	.	.	.
N#Cc1ccc(/C=N/NC(=S)Nc2ccc(S(=O)(=O)N3CCOCC3)cc2)cc1	21µM*	?	-21	-10%	10%	5%
COc1ccc(CCNC(=O)Cn2c(=O)n(-c3cc(OC)c(OC)c(OC)c3)c(=O)c3ccccc32)cc1OC	2%	-3%	.	.	.	.
CC(c1cccs1)N(C(=O)Nc1ccccc1)C1CCCCC1 (centres undefined)	14µM*	16µM*	1	?	15%	15%
O=S(=O)(c1ccc(NC(=S)N/N=C/c2ccc(O)c(O)c2)cc1)N1CCOCC1	-24%	-10%	35	-11%	-3%	-4%
Cc1nc2c(C(=O)N3CCCC3)cnn2c(C)c1Cc1c(F)cccc1Cl	-26%	-36%	-2	-3%	4%	7%
Fc1ccc(NC(=S)NN=C2CCCCCC2)cc1	?	?	3	?	10µM*	8.9µM*
CCCCc1ccc(S(=O)(=O)N/N=C(/C)c2ccncc2)cc1	?	16µM*	i	?	6%	?
COc1cc(/C=N/NC(=O)c2nnn(-c3nonc3N)c2C(C)C)ccc1OCc1ccccc1	21µM*	?	43	-29%	-27%	?
COc1ccc(N2C(=O)[C@H]3[C@@H](C2=O)C2c4ccccc4C=NN2[C@H]3C(=O)C(C)(C)C)cc1 (some centres undefined)	-27%	5%	15	0%	6%	7%
SMILES	TDP1 cell noCPT	TDP1 cell CPT	IL-1B inflam inh	ELG1 repair inh	HT1080 IDH1KD tx	HT1080-NT tox
CCOc1ccc(-c2nc(CSCC(=O)N3CCN(c4cccc(C(F)(F)F)c4)CC3)c(C)o2)cc1	10µM*	21µM*	.	.	.	.
Cc1ccc(Cl)cc1N1CCN(C(=O)c2cc(S(=O)(=O)N3CCCC3)cn2C)CC1	23µM*	16µM*	.	.	.	.
O=C1Nc2ccc(Br)cc2C1=C1CCCCC1	23µM*	?	29	?	16µM*	?
CN(CC(=O)Nc1ccc(Cl)cc1)C(=O)Cc1c(F)cccc1Cl	6%	13%	2	0%	-11%	5%
CCOC(=O)CSc1cc(C)c(C#N)c2nc3ccccc3n12	23µM*	?	18	10%	6%	0%
O=C(C1CCC1)N1CCc2cc(S(=O)(=O)NCc3ccc(F)cc3)ccc21	-26%	?	.	.	.	.
CC(=O)N1c2ccc(S(=O)(=O)N3CCC(C(=O)NCc4ccccc4Cl)CC3)cc2CC1C (centres undefined)	?	-6%	-6	23µM*	0%	2%
